Methyltransferases – Primary Screen for Target Class Profiling of Small Molecule Inhibitors of Methyltransferases; purified enzyme, MTase-Glo SAH luminescence; stronger effect = lower value; calls only at 40 µM; 25,000 tested, 3.9% active; AID 1745853, 2022; call rule not given here
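Each enzyme was reacted with SAM and its substrate, with compounds tested once at 40 uM; SAH formed was read by MTase-Glo luminescence.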
Active calls of the source: *; ! = repeats disagree. This is one part of a sample in which hits are shown more often than they occur. % is scaled to controls: 0 for no effect and ±100 for the full control effect.

How did CCNC(=O)N1CCCC(Cc2noc(-c3ccccc3)n2)C1 (stereo not drawn) do in these assays?
Methyltransferases: inactive

What do the screens show for `CCOC(=O)C1(CCOc2ccccc2)CCN(Cc2ccc(O)c(Cl)c2)CC1`?
Methyltransferases: inactive

How did CC(C)CCn1c(=O)c2ccc(C(=O)NC(C)C)cc2n2c(=O)n(Cc3ccccc3F)nc12 do in these assays?
Methyltransferases: inactive

What do the screens show for `COc1cc2c(Nc3ccc(Cl)c(Cl)c3F)ncnc2cc1OCC1C[C@@H]2CN(C)C[C@@H]2C1` (stereo partly drawn)?
Methyltransferases: active

What do the screens show for `CCc1cc2c(cc3n2CC(C)(C(=O)NC2CCCCCC2)N(Cc2ccc(Cl)cc2)C3=O)s1` (stereo not drawn)?
Methyltransferases: inactive

Results for CCc1csc(CNc2cc(C3CC(O)C3)nc(N)n2)n1 (stereo not drawn) ?
Methyltransferases: inactive

How did C=C1C(=O)O[C@@H]2C=C(COC(C)=O)CC/C=C(\CO)CC[C@@H]12 do in these assays?
Methyltransferases: active

Results for Fc1ccc(C(OCCCc2cnc[nH]2)c2ccc(F)cc2)cc1 ?
Methyltransferases: active

Results for C=C1C[C@]23C[C@H]1CC[C@H]2[C@]1(C)CCC[C@@]2(CO)C(=O)O[C@H]([C@H]21)[C@@H]3O ?
Methyltransferases: inactive

What do the screens show for `C=C1C2(C)CC3C4(C)C=CC(=O)OC(C)(C)C4CCC3(C)C1(C(=O)OC)C(=O)C(C)(O)C2=O` (stereo not drawn)?
Methyltransferases: inactive

How did CCOC(=O)C1=C(C)NC(C)=C(C(=O)OC)C1c1cccc([N+](=O)[O-])c1 (stereo not drawn) do in these assays?
Methyltransferases: inactive

Results for CN1CCc2c(c3ccccc3n2Cc2ccc(C(=O)NO)cc2)C1 ?
Methyltransferases: active!

Results for O=C(O)Cn1nnc(-c2ccc(CN(CCCCOc3ccc(CN4CCCC4)cc3)CCc3ccccc3)cc2)n1 ?
Methyltransferases: active

How did O=C(O)c1cc(N(Cc2ccc(C3CCCCC3)cc2)C(=O)c2ccc(Oc3ccccc3)cc2)ccc1O do in these assays?
Methyltransferases: active

What do the screens show for `C=CCN1CCN(C(=O)C2N(c3ccc(OC)cc3)C(=O)C23CCCCC3)CC1` (stereo not drawn)?
Methyltransferases: inactive

What do the screens show for `Cc1ncsc1CN1CCC2(CC1)CC(CC(=O)NCc1ccncc1)CCO2` (stereo not drawn)?
Methyltransferases: inactive

Results for CCOC(=O)c1cc2n(n1)CC(C)(C(=O)NCCOC)N(c1ccc(C)cc1C)C2=O (stereo not drawn) ?
Methyltransferases: inactive

Results for COc1ncccc1-c1cc2c(nc1OC)nc(CCc1ccccc1)n2C ?
Methyltransferases: inactive

How did COc1ccccc1NC(=O)c1sc(=S)n2c1[nH]c(=O)c1cc(Cl)ccc12 do in these assays?
Methyltransferases: inactive

Results for Cc1cnc(CCNC(=O)Cc2ccncc2)n1CC1CC1 ?
Methyltransferases: inactive

Results for COc1cccc(Cn2nc3n(CCC(C)C)c(=O)c4ccc(C(=O)NC5CCCC5)cc4n3c2=O)c1 ?
Methyltransferases: inactive

How did CC1(C(=O)NC2CCCCC2)Cn2c(ccc2-c2ccccc2)C(=O)N1CCCN1CCCC1=O (stereo not drawn) do in these assays?
Methyltransferases: inactive

How did CCCN1C(=O)c2cc(-c3ccc(C(C)C)cc3)nn2CC1(C)C(=O)NC1CCCCC1 (stereo not drawn) do in these assays?
Methyltransferases: inactive

Results for Cc1ccc(CNc2nc3c(S(=O)(=O)c4ccc(C)cc4)nnn3c3ccccc23)cc1 ?
Methyltransferases: inactive

Results for CC(C)NC(=O)c1ccc2c(=O)n(Cc3ccccc3)c3nn(Cc4ccc(F)cc4Cl)c(=O)n3c2c1 ?
Methyltransferases: inactive

Results for CC(=O)O[C@H]1[C@H](O)C[C@@]2(C)C(CC[C@]3(C)C2CC=C2C4CC(C)(C)CC[C@]4(C(=O)O)CC[C@]23C)C1(C)C (stereo partly drawn) ?
Methyltransferases: inactive

How did Cc1ccccc1CN1CCn2c1nc1c(c2=O)CN(Cc2ccccc2)CC1 do in these assays?
Methyltransferases: inactive

Results for C=CC(C)(C)c1[nH]c2ccccc2c1C[C@@H]1NC(=O)[C@H](Cc2c[nH]c3ccccc23)NC1=O ?
Methyltransferases: inactive

What do the screens show for `COc1ccc(CC(NC(C)=O)C(=O)O)cc1` (stereo not drawn)?
Methyltransferases: active

What do the screens show for `CC(=O)Nc1c2n(c3ccc(F)cc13)CC(C)(C(=O)NCCC(C)C)N(Cc1ccccc1F)C2=O` (stereo not drawn)?
Methyltransferases: inactive

Results for CCc1ccc(C2c3cccn3-c3sc4c(c3CN2C(=O)Nc2ccc(OC)cc2)CCCC4)cc1 (stereo not drawn) ?
Methyltransferases: inactive

Results for Nc1ncnc2c1c(-c1cccc(OCc3ccccc3)c1)cn2C1CC(CN2CCCC2)C1 (stereo not drawn) ?
Methyltransferases: active

How did CCCCCOc1ccc2c(-c3ccccc3)cc(=O)oc2c1 do in these assays?
Methyltransferases: inactive

Assay outcomes from PubChem BioAssay.
